# Results filed as inconclusive are left out. Activity calls are given as the source filed them. The calls were made as follows, unless noted: active = hit-call score of the fitted dose curve at least 0.9, where 1 is the maximum; inconclusive = response in the unintended direction; inactive = score below 0.9.
# Key:
# [1] = Tanguay_ZF_120hpf_ActivityScore_legacy: (Legacy) Oregon State University Tanguay Lab 120 Hour Post-fertilization zebrafish Assay Score for Activity (AID 2283742);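 as to AC50: dechorionated Tropical 5D wild-type zebrafish embryos held singly per well; static exposure from 6 hpf until 120 hpf at 28 °C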
# Procedure, shortened: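 In this whole-embryo screen, dechorionated zebrafish were exposed from 6 hpf until 120 hpf at 28C under a 0.64% DMSO vehicle. Developmental malformations and death were recorded by brightfield microscopy as binary endpoints.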
# [2] = CEETOX_H295R_MTT_cell_viability: Viability Assessment in the CeeTox HT-H295R MTT Assay (AID 2283718; active = hit-call score of the fitted dose curve at least 0.9, where 1 is the maximum; inactive = score below 0.9)
# Procedure, shortened: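 H295R cells prestimulated 48 h with 10 uM forskolin, then exposed 48 h to test chemical (0.1% DMSO final). Viability by MTT (0.5 mg/ml, 4 h, 37 C), absorbance 570/650 nm; percent change versus DMSO, bidirectional fit.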
# [3] = molecular target: Luciferin 4-monooxygenase (Photinus pyralis) (UniProt P08659); experiment: CCTE_Simmons_QuantiLum_inhib_2: CCTE's Firefly Luciferase Inhibition Assay, Simmons Lab (AID 2283767);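 as to AC50: potency for inhibitors that lower luciferase luminescence relative to DMSO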
# Procedure, shortened: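 Eight test concentrations, 5 nM up to 87.5 uM final, preincubated 30min at 37C in the dark with purified luciferase (0.5% DMSO final). Detection reagent (150uM D-luciferin, 147uM dATP, 75uM CoA, pH 7.8) injected per well before kinetic luminescence read; three replicates.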
# [4] = STM_H9_OrnithineISnorm_perc: Stemina devTOX quickPredict H9 human embryonic stem cell (hESC)-based Assay for Ornithine (ORN) Metabolite Biomarker, Normalized (AID 2283712; active = hit-call score of the fitted dose curve at least 0.9, where 1 is the maximum; inactive = score below 0.9;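 also: ornithine released into spent medium during last day measured by mass spectrometry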)
# Procedure, shortened: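 Ornithine in spent medium from the last 24 h of a 72 h exposure, deproteinised and quantified by UPLC-HRMS against an isotope-labelled internal standard, expressed relative to 0.1% DMSO. Pluripotent H9 cells; compound refreshed every 24 h.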
# [5] = STM_H9_CystineISnorm_perc: Stemina devTOX quickPredict H9 human embryonic stem cell (hESC)-based Assay for Cystine (CYSS) Metabolite Biomarker, Normalized (AID 2283713; active = hit-call score of the fitted dose curve at least 0.9, where 1 is the maximum; inactive = score below 0.9)
# Procedure, shortened: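 Cystine in spent media from the last 24 h of a 72 h H9 hESC exposure (daily re-dosing), measured by UPLC-HRMS. Values normalized to isotopic internal standard, then to 0.1% DMSO; viability via CellTiter-Fluor.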
# [6] = STM_H9_OrnCyssISnorm_ratio: Stemina devTOX quickPredict H9 human embryonic stem cell (hESC)-based Assay for Ornithine (ORN):Cystine (CYSS) Ratio (AID 2283714)
# Procedure, shortened: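 H9 hESC, 72h, q24h re-dose; last-day media → acetonitrile deproteinization → UPLC-HRMS. ORN:CYSS ratio from isotope-normalized EIC areas, vs 0.1% DMSO; MTX references on each plate.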
# [7] = ArunA_CellTiter_hNC: Viability Assessment in the ArunA Biomedical's Oris Neural Crest (hNC) Cell Migration Assay (AID 2283752)
# Procedure, shortened: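 After a 72 h chemical exposure, viability of hNC cells is read with CellTiter Aqueous One and fitted as signal loss relative to DMSO. Cells were seeded at 60,000/well on Matrigel and cultured 16 h at 37 C beforehand.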
# [8] = ArunA_CellTiter_hNP: Viability Assessment in the ArunA Biomedical's Oris Neural Crest (hNC) Cell Migration Assay (AID 2283753)
# Procedure, shortened: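 Viability read with CellTiter 96 Aqueous One after 72 h chemical exposure of human hNP1 neuroprogenitors, which were plated on Matrigel in LIF/bFGF medium 16 h beforehand. Endpoint fitted in positive direction relative to DMSO.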
# [9] = ArunA_Migration_hNP: ArunA Biomedical's Oris Neuroprogenitor (hNP) Cell Migration Assay (AID 2283754)
# Procedure, shortened: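 Readout is calcein-AM fluorescence (ex494/em517) of cells migrating into the detection zone, relative to DMSO. hNP1 cells (H9-derived) grown on Matrigel behind stoppers 16 h, then stoppers pulled and chemical applied 72 h; cytochalasin D as control.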
# [10] = ArunA_Migration_hNC: ArunA Biomedical's Oris Neural Crest (hNC) Cell Migration Assay (AID 2283755)
# Procedure, shortened: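 Calcein-AM fluorescence (ex494 nm/em 517 nm) in the stopper-defined detection zone quantifies migration of hNC cells after 72 h chemical exposure; 60,000 cells/well plated on Matrigel with LIF and bFGF, 16 h pre-incubation. DMSO baseline.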
# [11] = ArunA_NOG_NucleusCount: ArunA Biomedical's Neurite Outgrowth (NOG) Assay for Nucleus Count (AID 2283756)
# Procedure, shortened: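 Viable neuron count, from Hoechst nuclei passing size and intensity gates, imaged at 20x on differentiated H9-derived human neurons. Exposure lasted 48 h from seeding; activity was scored relative to DMSO.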
# [12] = ArunA_NOG_NeuritesPerNeuron: ArunA Biomedical's Neurite Outgrowth (NOG) Assay for Neurites Per Neuron (AID 2283758)
# Procedure, shortened: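 Differentiated human H9-derived neurons exposed to chemicals for 48 h from seeding, then stained with Hoechst and βIII-tubulin/DyLight 488. Automated imaging counted neurites (processes >10 um) per valid neuron; loss of signal versus DMSO scored.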
# Luciferin 4-monooxygenase (Photinus pyralis), sequence (P08659 whole entry, looked up): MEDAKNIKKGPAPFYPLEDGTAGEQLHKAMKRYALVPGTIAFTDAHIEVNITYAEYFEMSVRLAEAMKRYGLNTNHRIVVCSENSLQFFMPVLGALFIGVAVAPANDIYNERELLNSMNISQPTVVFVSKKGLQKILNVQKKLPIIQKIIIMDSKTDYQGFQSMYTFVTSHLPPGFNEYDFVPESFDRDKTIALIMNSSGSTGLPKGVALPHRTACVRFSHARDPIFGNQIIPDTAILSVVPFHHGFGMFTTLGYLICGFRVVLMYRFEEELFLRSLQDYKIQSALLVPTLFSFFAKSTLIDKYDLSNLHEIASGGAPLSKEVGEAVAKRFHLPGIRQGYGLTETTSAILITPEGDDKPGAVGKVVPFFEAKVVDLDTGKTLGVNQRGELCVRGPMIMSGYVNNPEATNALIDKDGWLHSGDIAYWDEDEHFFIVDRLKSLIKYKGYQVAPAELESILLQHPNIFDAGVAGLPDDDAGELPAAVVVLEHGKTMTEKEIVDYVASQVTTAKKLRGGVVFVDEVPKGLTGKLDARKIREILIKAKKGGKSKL
smiles,measurement,setting,value
OC(c1ccc(Cl)cc1)(c1ccc(Cl)cc1)C(Cl)(Cl)Cl,outcome,[1],inactive
CCCCOCN(C(=O)CCl)c1c(CC)cccc1CC,outcome,[1],inactive
CN=C=S,outcome,[1],inactive
CCN(CC)c1nc(C)cc(OP(=S)(OC)OC)n1,outcome,[2],inactive
same,outcome,[1],inactive
same,outcome,[3],inactive
COc1cc(Cl)c(OC)cc1Cl,outcome,[2],inactive
same,outcome,[1],inactive
Cc1nc(N(C)C)nc(OC(=O)N(C)C)c1C,outcome,[2],inactive
same,outcome,[1],inactive
C=CCOC(=O)C(C)(C)OC(=O)c1cc(-n2c(=O)cc(C(F)(F)F)n(C)c2=O)ccc1Cl,outcome,[1],inactive
N#Cc1c(Cl)cccc1Cl,outcome,[2],inactive
same,outcome,[1],inactive
COCC(C)N(C(=O)CCl)c1c(C)csc1C (stereo not drawn),AC50,[1],29.2 µM (active)
Clc1nc(Cl)nc(Nc2ccccc2Cl)n1,outcome,[2],inactive
same,outcome,[1],inactive
same,AC50,[3],8.85 µM (active)
Cc1ccc(N=CN(C)C=Nc2ccc(C)cc2C)c(C)c1,outcome,[1],inactive
CCNC(=O)NC(=O)C(C#N)=NOC,outcome,[4],inactive
same,outcome,[5],inactive
same,AC50,[6],77 µM (active)
same,AC50,[1],32.4 µM (active)
same,outcome,[3],inactive
COC(=O)N(C(=O)N1CO[C@@]2(C(=O)OC)Cc3cc(Cl)ccc3C2=N1)c1ccc(OC(F)(F)F)cc1,outcome,[1],inactive
CC(C)C1(C)N=C(c2ncccc2C(=O)O)NC1=O (stereo not drawn),outcome,[4],inactive
same,outcome,[5],inactive
same,outcome,[1],inactive
same,outcome,[7],inactive
same,outcome,[8],inactive
same,outcome,[9],inactive
same,outcome,[10],inactive
same,outcome,[11],inactive
same,outcome,[12],inactive
